From PMC5540273 (PLoS ONE, 2017)

Tests used:
Details in all cases: concentration: 1 μM,replicates: in singlicate; n = 1
PIP5K1A = test system: PIP5K1A
PIP5K1C = test system: PIP5K1C
PIP5K2B = test system: PIP5K2B
PIP5K2C = test system: T1, PIP5K2C
T1 construct: gene PIP4K2C

PKAC-alpha = test system: T2, PKAC-alpha
T2 construct: gene PRKACA

PKAC-beta = test system: T3, PKAC-beta
T3 construct: gene PRKACB

PKMYT1 = test system: PKMYT1
PKN1 = test system: PKN1
PKN2 = test system: PKN2
PLK1 = test system: PLK1
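Also: KINOMEscan kinase panel screen.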

Compound | %Inh (PIP5K1A) | %Inh (PIP5K1C) | %Inh (PIP5K2B) | %Inh (PIP5K2C) | %Inh (PKAC-alpha) | %Inh (PKAC-beta) | %Inh (PKMYT1) | %Inh (PKN1) | %Inh (PKN2) | %Inh (PLK1)
C[C@@H]1CNc2c(sc3ccc4nc(-c5ccncc5)ccc4c23)C(=O)N1 | 30% | 11% | 0% | 0% | 0% | 27% | 7% | 7% | 15% | 0%
Cn1ccc2ncnc(Oc3ccc(NC(=O)Nc4cncc(C(F)(F)F)c4)c(Cl)c3)c21 | 29% | 20% | 6% | 0% | 0% | 0% | 6% | 0% | 0% | 0%
O=C(Nc1n[nH]c2cc(-c3ccco3)ccc12)C1CC1 [SB-737447] | 45% | 12% | 27% | 0% | 0% | 0% | 0% | 0% | 12% | 0%
NC(=O)Nc1sc(-c2ccc(F)cc2)cc1C(N)=O [GW789449] | 93.9% | 65% | 87% | 28% | 0% | 26% | 0% | 7% | 54% | 37%
COc1cccc(OC)c1C(=O)Nc1cccc(-c2nn3ccccc3c2-c2ccnc(Nc3cccc(F)c3)n2)c1 [GSK361065] | 0% | 0% | 0% | 0% | 23% | 0% | 5% | 0% | 13% | 0%
N#Cc1cccc(C(=O)NC2CCN(c3ccnc(Nc4ccc(F)cc4)n3)C2)c1 (stereo not drawn) [GSK1379708] | 0% | 37% | 0% | 21% | 9% | 0% | 0% | 14% | 0% | 0%
C[C@@H](Oc1cc(-n2cnc3cc(-c4cnn(C)c4)ccc32)sc1C(N)=O)c1ccccc1Cl [GSK580432] | 0% | 38% | 37% | 3% | 2% | 0% | 15% | 0% | 72% | –
CC(C(=O)NC1CCN(c2ccnc(Nc3ccc(F)cc3)n2)C1)c1ccc(Cl)cc1 (stereo not drawn) [GSK1379713] | 21% | 0% | 1% | 4% | 0% | 6% | 0% | 4% | 0% | 0%
Cc1cccc(-c2nc(Nc3ccncc3)c3sccc3n2)n1 [GW869641] | 4% | 61% | 3% | 45% | 25% | 38% | 3% | 1% | 12% | 33%
CN1CCN(CCCNc2nccc(-c3c(-c4ccc(F)cc4)nn4cc(C(N)=O)ccc34)n2)CC1 [GW622475] | 0% | 50% | 12% | 29% | 6% | 1% | 9% | 13% | 0% | 0%
CCCC(=O)Nc1n[nH]c2ncccc12 [SB-601436] | 24% | 0% | 39% | 0% | 0% | 10% | 0% | 0% | 9% | 0%
COc1cc2c(Nc3ccc(NC(=O)c4ccccc4)cc3)ncnc2cc1OCCCN1CCOCC1 [GSK301329] | 0% | 27% | 14% | 0% | 3% | 14% | 1% | 0% | 0% | 0%
CS(=O)(=O)Nc1ccc(-c2ccnc3[nH]ccc23)cc1 [GSK993273] | 57% | 29% | 55% | 89% | 84% | 85% | 0% | 21% | 18% | 0%
CCNCC(Cc1ccccc1)NC(=O)c1cc(Br)c(-c2ccnc3[nH]ccc23)s1.Cl.Cl (stereo not drawn) [GSK1383280] | 55% | 38% | 16% | 36% | 99.4% | 99.3% | 0% | 39% | 58% | 0%
CC(C)c1nc(-c2cccc(NS(=O)(=O)c3ccccc3)c2)c(-c2ccnc(Nc3ccc4c(c3)CN(C)CC4)n2)s1 [GSK1649598] | 0% | 0% | 20% | 65% | 0% | 0% | 0% | 43% | 0% | 0%
c1ccc(Oc2ccc(Nc3ccnc4ccc(-c5ccccn5)cc34)cc2)cc1 [GW407034] | 6% | 23% | 25% | 28% | 0% | 8% | 11% | 28% | 0% | 0%

Compound | %Inh (PIP5K1A) | %Inh (PIP5K1C) | %Inh (PIP5K2B) | %Inh (PIP5K2C) | %Inh (PKAC-alpha) | %Inh (PKAC-beta) | %Inh (PKMYT1) | %Inh (PKN1) | %Inh (PKN2) | %Inh (PLK1)
O=C1NCCc2[nH]c(-c3ccncc3)cc21 | 2% | 12% | 4% | 0% | 34% | 32% | 4% | 77% | 80% | –
Cc1ccn2nc(-c3ccc(F)cc3)c(-c3ccncc3)c2c1.Cl [GW457859] | 54% | 81% | 15% | 26% | 29% | 13% | 0% | 0% | 0% | 0%
C[C@@H](Oc1cc(-n2cnc3ccc(-c4ccncc4)cc32)sc1C(N)=O)c1ccccc1Cl [GSK483724] | 0% | 85% | 13% | 81% | 13% | 5% | 0% | 17% | 10% | –
NC(=O)c1ccc(-c2cc3ncnc(SCC(=O)O)c3s2)cc1 | 0% | 93% | 6% | 72% | 0% | 0% | 0% | 0% | 4% | 0%
CSc1nccc(-c2c(-c3ccc(F)cc3)ncn2CCCN2CCOCC2)n1.Cl [SB-217146] | 0% | 0% | 0% | 0% | 14% | 19% | 0% | 0% | 0% | 33%
O=C(NCC1CC1)c1ccc(-c2cc(C(=O)NC3CC3)ccc2F)cc1 [GW810445] | 54% | 0% | 0% | 22% | 7% | 0% | 0% | 0% | 0% | 6%
CN(c1ccccc1CNc1nc(Nc2ccc3c(c2)CC(=O)N3)ncc1C(F)(F)F)S(C)(=O)=O | 32% | 0% | 19% | 9% | 77% | 63% | 0% | 85% | 66% | 0%
C[C@@H](Oc1cc(-n2cnc3cc(-c4ccncc4)ccc32)sc1C(N)=O)c1ccccc1Cl [GSK479719] | 0% | 58% | 21% | 29% | 0% | 0% | 0% | 15% | 44% | –
CCn1c(-c2nonc2N)nc2cncc(CNC3CCNCC3)c21.Cl [SB-747651] | 0% | 25% | 0% | 22% | 85% | 83% | 3% | 39% | 0% | 0%
Cn1ccc2ncnc(Oc3ccc(NC(=O)Nc4cccc(C(F)(F)F)c4)c(F)c3)c21 | 0% | 17% | 0% | 0% | 0% | 34% | 2% | 0% | 16% | 0%
COC(=O)c1cccc(NC(=O)NC2CCN(c3ccnc(Nc4cc(OC)c(OC)c(OC)c4)n3)C2)c1 (stereo not drawn) [GSK1379767] | 22% | 64% | 10% | 90.7% | 0% | 0% | 6% | 7% | 0% | 8%
Nc1nccc(-c2ccc3c(N)n[nH]c3c2)n1 [GSK1034945] | 0% | 29% | 48% | 10% | 12% | 0% | 8% | 0% | 9% | 0%
CS(=O)c1ccc(-c2coc3ccc(-c4n[nH]c(=O)o4)cc23)cc1 (stereo not drawn) | 0% | 68% | 20% | 79% | 0% | 23% | 8% | 8% | 12% | 6%
COc1cccc(C2=C(Nc3cccc(Cl)c3)C(=O)NC2=O)c1 [SB-341556] | 0% | 23% | 0% | 28% | 0% | 0% | 0% | 5% | 0% | 0%
CS(=O)(=O)c1cccc(CNc2nc(Nc3ccc4c(c3)[C@@H]3C[C@@H]4CNC3=O)ncc2C(F)(F)F)c1 | 52% | 48% | 93.3% | 52% | 0% | 0% | 0% | 56% | 22% | 0%
